The supplement of paper PMC11732987, “Enantioselective OTUD7B fragment discovery through chemoproteomics screening and high-throughput optimisation” (Communications Chemistry, 2025)
A number with no mark means an inactive call.

What follows are molecules tested against T1, VCPIP1 (UniProt Q96JH7) (assay: log2 ratio of Biotin-Ahx-Ub-VS probe labelling (fragment/DMSO); higher = less target engagement (more negative = stronger competition), active = hit call of the paper (q ≤ 0.05, log2 ratio ≤ -1)). Conditions: compound concentration: 200 uM; treatment time: 3 h.
T1 sequence (whole entry): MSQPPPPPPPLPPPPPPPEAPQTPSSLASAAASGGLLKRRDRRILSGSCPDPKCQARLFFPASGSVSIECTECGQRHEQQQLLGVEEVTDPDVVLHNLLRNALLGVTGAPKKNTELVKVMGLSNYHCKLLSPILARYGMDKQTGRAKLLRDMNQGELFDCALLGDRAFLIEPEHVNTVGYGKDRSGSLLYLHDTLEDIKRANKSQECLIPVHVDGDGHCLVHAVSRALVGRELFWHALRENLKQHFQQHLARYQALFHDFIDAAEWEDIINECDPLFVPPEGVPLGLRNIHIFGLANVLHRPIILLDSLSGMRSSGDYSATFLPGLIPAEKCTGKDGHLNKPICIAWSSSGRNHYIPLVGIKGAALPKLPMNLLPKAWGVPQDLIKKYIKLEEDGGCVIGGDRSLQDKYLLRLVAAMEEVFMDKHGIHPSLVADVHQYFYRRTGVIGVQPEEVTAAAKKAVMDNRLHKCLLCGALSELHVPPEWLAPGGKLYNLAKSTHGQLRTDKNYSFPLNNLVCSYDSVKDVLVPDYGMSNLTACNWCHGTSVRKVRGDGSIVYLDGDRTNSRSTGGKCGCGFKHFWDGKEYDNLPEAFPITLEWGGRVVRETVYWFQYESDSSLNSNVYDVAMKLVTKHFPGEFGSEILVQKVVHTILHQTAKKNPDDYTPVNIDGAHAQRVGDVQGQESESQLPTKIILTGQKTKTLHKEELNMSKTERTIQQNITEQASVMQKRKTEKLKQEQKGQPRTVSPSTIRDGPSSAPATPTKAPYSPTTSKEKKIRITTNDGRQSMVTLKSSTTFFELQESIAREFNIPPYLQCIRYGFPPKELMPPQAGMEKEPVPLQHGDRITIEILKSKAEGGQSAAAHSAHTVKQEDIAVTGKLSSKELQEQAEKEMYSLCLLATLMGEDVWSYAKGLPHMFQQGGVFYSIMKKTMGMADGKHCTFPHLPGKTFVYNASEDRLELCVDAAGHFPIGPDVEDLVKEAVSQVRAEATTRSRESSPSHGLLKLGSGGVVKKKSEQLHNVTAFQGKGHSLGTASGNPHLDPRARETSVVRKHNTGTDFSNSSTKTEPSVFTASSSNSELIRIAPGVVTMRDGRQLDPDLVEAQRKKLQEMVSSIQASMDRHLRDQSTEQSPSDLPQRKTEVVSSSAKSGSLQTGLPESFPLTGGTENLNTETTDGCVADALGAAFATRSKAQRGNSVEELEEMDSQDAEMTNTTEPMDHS
Method: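 Competitive ABPP in HEK293T cell lysate. Lysates were treated with each chloroacetamide fragment at 200 µM for 3 h, then with Biotin-Ahx-Ub-VS (0.5 µM, 1 h), NeutrAvidin-enriched and analysed by diaPASEF LC-MS/MS. Protein LFQ was median-normalised; average log2 ratio is fragment/DMSO from an unpaired t-test (n=3 treated, n=44 DMSO). Hits: q ≤ 0.05, log2 ratio ≤ -1, unique peptides ≥ 2.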

Question: Which “log2 ratio of Biotin-Ahx-Ub-VS probe labelling” value (shortened to “log2 ratio”) does the source give for Cc1cc(CC(C)NC(=O)CCl)n[nH]1 (stereo not given) here?
Answer: Its value is 0.107.

Question: Which “log2 ratio” value does the source give for O=C(CCl)Nc1cc(Cl)ccc1-n1cncn1 here?
Answer: Its value is -1.26 (active).

Question: For O=C(CN1CCN(C(=O)CCl)CC1)Nc1cccc(F)c1, which “log2 ratio” value is on record?
Answer: The value was -0.698.

Question: For O=C(CCl)Nc1cccc(C(=O)N2CCSCC2)c1, which “log2 ratio” value is on record?
Answer: Its value is -2.83.

Question: For N#Cc1ccc(Cl)cc1NC(=O)CCl, which “log2 ratio” value is on record?
Answer: The value was -1.7 (active).

Question: With Cc1c(C#N)c(NC(=O)CCl)n(Cc2ccco2)c1C as the molecule, how does the “log2 ratio” value read?
Answer: The value was -2.32 (active).

Question: For CC1(NC(=O)CCl)CCS(=O)(=O)C1 (stereo not given), which “log2 ratio” value is on record?
Answer: Its value is -0.848.

Question: With O=C(CCl)N1CC=C(c2c[nH]c3ccccc23)CC1 as the molecule, how does the “log2 ratio” value read?
Answer: Its value is -2.41 (active).

Question: How did the “log2 ratio” value turn out when Cc1cccc(NC(=O)CCl)c1C was run?
Answer: Its value is -0.666.

Question: Which “log2 ratio” value does the source give for CN(C(=O)CCl)c1nc2ccccc2s1 here?
Answer: Its value is -0.54.

Question: With O=C(CCl)NC1CCCCNC1=O (stereo not given) as the molecule, how does the “log2 ratio” value read?
Answer: Its value is -0.603.

Question: For Cc1ccc(N2CCC(NC(=O)CCl)C2=O)cc1 (stereo not given), which “log2 ratio” value is on record?
Answer: Its value is -2.9 (active).

Question: With CCC1c2ccsc2CCN1C(=O)CCl (stereo not given) as the molecule, how does the “log2 ratio” value read?
Answer: The value was -0.892.

Question: O=C(CCl)NC1CCC2(CC1)OCCO2 was tested. Which “log2 ratio” value did it give?
Answer: Its value is -0.827.

Question: For O=C(CCl)N1CCC(S(=O)(=O)c2ccc(F)cc2)CC1, which “log2 ratio” value is on record?
Answer: Its value is -0.527.

Question: For O=C(CCl)N(C1CCCC1)C1CCS(=O)(=O)C1 (stereo not given), which “log2 ratio” value is on record?
Answer: The value was -0.0269.

Question: CCc1c[nH]c(CNC(=O)CCl)n1.Cl was tested. Which “log2 ratio” value did it give?
Answer: Its value is -0.554.

Question: How did the “log2 ratio” value turn out when Cc1ncsc1CCNC(=O)CCl was run?
Answer: Its value is 0.0583.

Question: O=C(CCl)NCc1ccc2c(c1)OCO2 was tested. Which “log2 ratio” value did it give?
Answer: Its value is -2 (active).

Question: With O=C(CCl)Nc1nnc(CC(F)(F)F)o1 as the molecule, how does the “log2 ratio” value read?
Answer: The value was -0.723.

Question: Which “log2 ratio” value does the source give for Cc1nc(CN2CCCN(C(=O)CCl)CC2)no1.Cl here?
Answer: Its value is -0.1.

Question: With O=C(CCl)N1CCCC2CCCCC21 (stereo not given) as the molecule, how does the “log2 ratio” value read?
Answer: The value was -2.13 (active).

Question: For O=C(CCl)N1CCc2[nH]c3ccccc3c2C1, which “log2 ratio” value is on record?
Answer: The value was -2.89 (active).

Question: For Cc1nc(-c2cccc(NC(=O)CCl)c2)cs1, which “log2 ratio” value is on record?
Answer: The value was -1.87 (active).

Question: For O=C(CCl)Nc1ccc(F)cc1Cl, which “log2 ratio” value is on record?
Answer: Its value is -1.05 (active).

Question: For CC(NC(=O)CCl)c1cnn(C2CC2)c1 (stereo not given), which “log2 ratio” value is on record?
Answer: The value was -1.15 (active).

Question: Which “log2 ratio” value does the source give for COc1ccc(CN(C)C(=O)CCl)cc1 here?
Answer: The value was -1.54 (active).

Question: How did the “log2 ratio” value turn out when O=C(CCl)N1CCCC1c1ccsc1 (stereo not given) was run?
Answer: Its value is -1.07 (active).

Question: For CCN(C(=O)CCl)C1CCS(=O)(=O)C1 (stereo not given), which “log2 ratio” value is on record?
Answer: The value was 0.0777.

Question: For Cl.O=C(CCl)NCc1ccnc(Oc2ccccc2F)c1, which “log2 ratio” value is on record?
Answer: Its value is -2.73 (active).

Question: O=C(CCl)N1CCOC2(CCC2)C1 was tested. Which “log2 ratio” value did it give?
Answer: The value was -0.0688.

Question: How did the “log2 ratio” value turn out when Cc1ccc(CNC(=O)CCl)nc1C.Cl was run?
Answer: Its value is -2.09 (active).

Question: For O=C(CCl)NCc1noc(C2CC2)n1, which “log2 ratio” value is on record?
Answer: Its value is -0.61.

Question: How did the “log2 ratio” value turn out when NC(=O)C(Cc1ccccc1)NC(=O)CCl (stereo not given) was run?
Answer: The value was -0.38.

Question: For Cl.Cn1cnc2cc(CNC(=O)CCl)ccc21, which “log2 ratio” value is on record?
Answer: The value was -1.11 (active).

Question: With O=C(CCl)N(C1=CCCCC1)C1CC1 as the molecule, how does the “log2 ratio” value read?
Answer: The value was -0.286.

Question: Which “log2 ratio” value does the source give for COc1cccc(CN(C)C(=O)CCl)c1 here?
Answer: Its value is -0.854.

Question: How did the “log2 ratio” value turn out when N#Cc1ccccc1N1CCN(C(=O)CCl)CC1 was run?
Answer: Its value is -1.53 (active).

Question: CC1CCc2onc(CNC(=O)CCl)c2C1 (stereo not given) was tested. Which “log2 ratio” value did it give?
Answer: Its value is -1.39 (active).

Question: For Cc1noc(N2CCN(C(=O)CCl)CC2)n1.Cl, which “log2 ratio” value is on record?
Answer: The value was 0.15.
